In PMC5540273 (PLoS ONE, 2017):

Tests used:
Conditions in all cases: concentration: 1 μM, replicates: in singlicate; n = 1
PAK3 = test system: PAK3
PAK4 = test system: PAK4
PAK6 = test system: PAK6
PAK7 = test system: PAK7
PCTK1 = test system: T1, PCTK1
T1 construct: gene CDK16

PCTK2 = test system: T2, PCTK2
T2 construct: gene CDK17

PCTK3 = test system: T3, PCTK3
T3 construct: gene CDK18

PDGFRA = test system: PDGFRA
PDGFRB = test system: PDGFRB
PDPK1 = test system: PDPK1
PFTAIRE2 = test system: PFTAIRE2
PFTK1 = test system: T4, PFTK1
T4 construct: gene CDK14

PHKG1 = test system: PHKG1
PHKG2 = test system: PHKG2
PIK3C2B = test system: PIK3C2B
PIK3C2G = test system: PIK3C2G
PIK3CA = test system: PIK3CA
PIK3CB = test system: PIK3CB
PIK3CD = test system: PIK3CD
PIK3CG = test system: PIK3CG
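Note: KINOMEscan kinase panel screen.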

SMILES	%Inh (PAK3) [%]	%Inh (PAK4) [%]	%Inh (PAK6) [%]	%Inh (PAK7) [%]	%Inh (PCTK1) [%]	%Inh (PCTK2) [%]	%Inh (PCTK3) [%]	%Inh (PDGFRA) [%]	%Inh (PDGFRB) [%]	%Inh (PDPK1) [%]	%Inh (PFTAIRE2) [%]	%Inh (PFTK1) [%]	%Inh (PHKG1) [%]	%Inh (PHKG2) [%]	%Inh (PIK3C2B) [%]	%Inh (PIK3C2G) [%]	%Inh (PIK3CA) [%]	%Inh (PIK3CB) [%]	%Inh (PIK3CD) [%]	%Inh (PIK3CG) [%]
Fc1ccc(-c2nn3cccc(F)c3c2-c2ccncc2)cc1 [GW475620]	20	0	0	0	6	0	0	0	3	0	0	20	0	0	0	15	0	0	25	0
Cc1ccc(NC(=O)Nc2ccc(Cl)cc2)cc1-c1ccc(C(=O)Nc2ccncc2)cc1 [GSK1398472]	21	0	0	0	5	0	0	10	99.7	0	0	12	0	0	0	0	0	36	0	0
Nc1nccc(-c2c(-c3ccc(F)cc3)ncn2C2CCN(Cc3ccccc3)CC2)n1 [SB-219980]	5	0	0	0	3	0	0	22	20	0	5	0	1	0	17	52	0	4	35	7
Nc1cccc(-c2ccc3c(N)n[nH]c3c2)n1 [GSK2192730]	0	0	8	7	4	20	3	2	18	0	20	0	0	6	5	0	18	0	0	15
CC(C)c1cc(-c2ccc3c(N)n[nH]c3c2)nc(N)n1 [GSK2250882]	0	0	0	6	0	9	11	0	18	74	26	4	1	5	0	0	0	0	0	5
COc1ccc(CSc2nnc(-c3ccc4nccn4c3)o2)cc1C(F)(F)F	0	16	35	22	13	8	3	28	0	0	0	4	0	0	21	12	15	11	29	32
O=c1cc(N2CCOCC2)nc2n(Cc3cccc(Cl)c3Cl)c3ccccc3n12 [GSK2299009]	42	0	21	12	8	8	20	0	51	0	29	19	7	3	0	0	7	97.5	3	1
Cc1ccc(NC(=O)Nc2ccc(Cl)c(C(F)(F)F)c2)cc1-c1ccc(C(=O)Nc2ccncc2)cc1 [GSK1398470]	22	0	0	2	0	6	14	19	97.5	26	21	0	23	4	0	2	9	0	0	10
COc1nccc(-c2c(-c3ccc(F)cc3)ncn2CCCN2CCOCC2)n1 [SB-282852]	0	0	9	7	6	0	0	17	0	0	0	0	13	0	8	8	0	0	0	37
COc1ccc2cc(-c3nc(-c4ccccc4C(C)C)[nH]c3-c3ccncc3)ccc2c1 [SB-660566]	30	0	0	0	51	0	2	0	7	0	12	17	0	0	0	0	0	0	0	0
Nc1ncnc2occ(-c3ccc4c(c3)CCN4C(=O)Cc3cc(F)ccc3F)c12 [GSK2645446]	0	0	0	12	2	0	2	0	50	0	12	10	0	0	14	0	0	0	0	5
CNCc1ccc2nc(NC(=O)c3ccc(C(C)(C)C)cc3)cn2c1	4	4	0	0	41	3	0	73	74	3	6	0	5	0	91.5	0	89	16	22	40
Cn1cncc1C(=O)NC1CCN(c2ccnc(Nc3ccc(F)cc3)n2)C1 (stereo not drawn) [GSK1379717]	0	0	0	0	4	0	16	2	14	0	10	11	0	6	5	0	0	0	0	0
COC(=O)C(Cc1ccccc1)NC(=O)NC1CCN(c2ccnc(Nc3ccc(F)cc3)n2)C1 (stereo not drawn) [GSK1379714]	16	0	0	7	5	9	0	7	23	4	14	0	2	0	0	73	0	0	27	1
COc1ccc(-c2coc3ccc(-c4nnc(C)o4)cc23)cc1	0	5	6	5	56	0	11	0	0	33	0	9	0	20	0	21	0	0	0	12
CS(=O)(=O)CCNCc1nc(-c2ccc3ncnc(Nc4ccc(OCc5ccccc5)c(Cl)c4)c3c2)cs1.Cl [GW582764]	24	0	0	0	6	0	17	0	8	0	7	3	0	0	0	0	0	0	0	0
Cc1ccc(NC(=O)c2ccc(Cl)cc2)cc1-c1ccc(C(=O)Nc2ccncc2)cc1 [GSK1398467]	19	0	0	65	0	0	0	66	100	0	0	0	0	16	0	0	0	0	0	0
CCn1c(-c2c(N)noc2C)nc2cnccc21 [SB-737856]	3	0	0	0	0	0	44	0	0	2	15	33	0	0	1	0	0	100	3	0
COc1cc2ncnc(Nc3cccc(Br)c3)c2cc1OC.Cl [GI230329]	0	0	0	12	0	0	2	0	16	11	14	16	15	0	8	0	0	2	0	0
Cc1c(Cn2c(C)c(C)n3c(=O)cc(N4CCOCC4)nc23)cccc1C(F)(F)F [GSK2328680]	0	19	0	0	0	0	31	0	16	0	8	10	0	0	4	0	20	99.1	80	4
COc1ccc(CSc2nnc(-c3ccc4c(c3)CCO4)o2)cc1	0	0	0	0	0	5	0	0	0	0	0	0	0	25	0	0	0	0	0	0

SMILES	%Inh (PAK3) [%]	%Inh (PAK4) [%]	%Inh (PAK6) [%]	%Inh (PAK7) [%]	%Inh (PCTK1) [%]	%Inh (PCTK2) [%]	%Inh (PCTK3) [%]	%Inh (PDGFRA) [%]	%Inh (PDGFRB) [%]	%Inh (PDPK1) [%]	%Inh (PFTAIRE2) [%]	%Inh (PFTK1) [%]	%Inh (PHKG1) [%]	%Inh (PHKG2) [%]	%Inh (PIK3C2B) [%]	%Inh (PIK3C2G) [%]	%Inh (PIK3CA) [%]	%Inh (PIK3CB) [%]	%Inh (PIK3CD) [%]	%Inh (PIK3CG) [%]
CNc1nc(-c2ccc3c(N)n[nH]c3c2)cc(N2C[C@@H](C(=O)NC3CCCCC3)OC[C@H]2C)n1 [GSK2375584]	0	0	0	24	0	10	21	0	35	79	13	25	3	13	0	0	4	34	0	9
O=C(Nc1n[nH]c2nc(-c3cccs3)c(Br)cc12)C1CCCC1 [SB-743341]	0	0	9	0	46	54	56	32	74	0	9	20	2	12	0	5	5	61	0	0
COc1ccc(CSc2nnc(-c3ccc4ncsc4c3)o2)cc1C(F)(F)F	9	0	9	1	0	0	0	0	0	10	0	0	0	15	0	0	0	12	0	5
Cl.Cl.Cl.N#Cc1ccc(CCNc2nccc(-c3cccc(CN4CCNCC4)c3)n2)cc1 [GSK2137462]	6	0	8	12	0	0	0	0	34	8	16	14	25	23	0	0	1	13	0	12
Fc1ccc(-c2nc3n(c2-c2ccncc2)CCS3)cc1 [GI98581]	42	0	0	0	12	0	20	0	16	36	11	16	0	0	92.7	0	91.9	0	0	81
COc1ccc(Nc2nccc(-c3ccc(NC(=O)c4cc5cc(F)ccc5[nH]4)cc3)n2)cc1 [GSK1229496]	0	0	0	5	0	0	0	0	47	0	0	13	0	0	0	0	0	0	0	2
CSc1ccc(-c2nc3n(c2-c2ccncc2)CCC3)cc1 [SKF-105561]	0	0	0	0	3	5	0	28	0	0	1	2	5	0	19	21	0	0	0	23
COc1cccc(C2=C(Nc3cc(Cl)c(O)c(Cl)c3)C(=O)NC2=O)c1 [SB-390767]	100	0	0	0	2	0	0	0	0	0	8	0	0	0	0	0	0	0	0	0
c1ccc(-c2ccnc3[nH]ccc23)cc1 [SB-693578]	0	0	4	4	7	0	24	0	0	0	9	9	0	0	0	0	0	0	0	0
CNc1nc(-c2ccc3c(N)n[nH]c3c2)cc(N2C[C@@H](C(=O)Nc3ccccc3)CC[C@H]2C)n1 [GSK2298859]	0	0	2	20	2	0	9	0	10	83	3	17	0	15	0	0	0	0	0	0
CC(=O)c1c(C)c2cnc(Nc3ccn(C)n3)nc2n(C2CCCC2)c1=O	0	0	0	0	0	0	100	0	0	0	0	0	0	2	0	0	0	0	18	61
COc1ccc(Nc2nccc(NCCNC(=O)Nc3cc(C)ccc3C)n2)cc1 [GSK1379899]	22	0	0	0	2	0	2	0	5	0	9	32	0	0	90	0	86	0	0	68
Cc1cccc2c(-c3ccncn3)c(-c3ccc(F)cc3)nn12 [GW515532]	29	0	0	3	0	0	0	0	10	17	9	8	0	0	0	0	0	0	5	0
O=C1NC(=O)C(c2ccc(Cl)cc2)=C1Nc1cccc(Cl)c1 [SB-317651]	14	18	0	0	0	15	12	9	0	0	0	1	0	0	13	0	9	96.7	0	38
COc1cccc(NC(=O)Nc2ccc(C)c(-c3ccc(C(=O)Nc4ccncc4)cc3)c2)c1 [GSK1398474]	27	0	0	26	0	11	13	48	100	27	27	0	0	17	100	0	99.9	0	0	99.9
CCc1ccc(-c2ccc3c(c2)-c2n[nH]cc2S(=O)(=O)N3C)cc1	0	0	0	0	0	0	0	0	7	4	0	0	0	0	0	0	0	0	0	0
O=C(Nc1n[nH]c2nc(-c3ccco3)c(Br)cc12)C1CCN(Cc2ccccc2)C1.O=C(O)[C@H](O)[C@@H](O)C(=O)O (stereo not drawn) [SB-742034]	12	0	0	8	86	83	76	7	30	18	0	27	3	4	16	13	0	2	0	4
COC(=O)c1cccc(NC(=O)NC2CCN(c3ccnc(Nc4ccc(OC)cc4)n3)C2)c1 (stereo not drawn) [GSK1379746]	0	0	0	0	0	0	0	0	35	0	10	27	19	0	20	0	0	0	30	0
Cn1cncc1-c1cc2c(Nc3ccc(OCc4ccccc4)cc3)ncnc2cn1 [GW281179]	0	0	0	0	11	0	21	0	16	0	9	20	4	0	24	0	0	0	0	0
COc1cccc(CNC(=O)NC2CCN(c3ccnc(Nc4ccc(F)cc4)n3)C2)c1 (stereo not drawn) [GSK1379723]	38	0	0	0	10	0	14	7	15	0	7	0	0	26	0	0	0	0	2	0
COc1ccc(Nc2nccc(N3CCC(NC(=O)C(C)c4ccc(Cl)cc4)CC3)n2)cc1 (stereo not drawn) [GSK1379812]	47	2	0	22	100	0	15	0	27	7	8	5	0	16	15	0	21	22	0	12
